# High-throughput results as filed in PubChem BioAssay.
# This is a sample that favours compounds with a hit; in the whole collection about 1.1% have one here.
# MOR-DOR ag – agonists of OPRM1-OPRD1 heterodimerization, primary screen, cell-based, luminescence; activation, % at 9.3 µM; AID 504326, 2011; actives 0.3% (n = 340,000); Mu-type opioid receptor (Homo sapiens) + Delta-type opioid receptor (Homo sapiens), …; cells; in the data active = activation above about 18%;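 note: 0% = vehicle-treated cells and 100% = reference agonist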
# HTR5A inv ag – HTR5A inverse agonists in luminescence cell assay, primary screen, counter-screen for OPRM1-OPRD1 heterodimer inverse agonist project, full-deck HTS; 5-hydroxytryptamine receptor 5A (Homo sapiens), P47898; actives 0.083% (n = 340,000); inhibition, % at 9.3 µM; HTR5A cell line, inverse agonism; in the data active = inhibition mostly above about 23%, no sharp cut-off; inactive = mostly below about 18%;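 note: 0% = cells with DMSO and 100% = no-cell wells with DMSO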
# Target sequence (P47898 whole entry, looked up): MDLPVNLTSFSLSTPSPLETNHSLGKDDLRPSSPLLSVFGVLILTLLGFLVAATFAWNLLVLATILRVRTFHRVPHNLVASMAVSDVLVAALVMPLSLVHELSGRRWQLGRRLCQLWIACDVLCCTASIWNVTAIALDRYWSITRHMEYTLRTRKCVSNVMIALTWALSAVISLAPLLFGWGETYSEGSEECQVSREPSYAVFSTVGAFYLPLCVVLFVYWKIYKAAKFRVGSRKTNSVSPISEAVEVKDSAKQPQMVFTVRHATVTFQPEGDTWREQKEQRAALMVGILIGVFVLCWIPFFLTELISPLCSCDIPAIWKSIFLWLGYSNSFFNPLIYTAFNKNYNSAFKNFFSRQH
# HTR5A ag ctr – HTR5A agonists in luminescence cell assay, primary screen, counter-screen for OPRM1-OPRD1 heterodimer agonist project, full-deck HTS | 5-hydroxytryptamine receptor 5A (Homo sapiens), P47898 | cell-based | activation, % at 9.3 µM | actives 0.61% (n = 340,000) | AID 504692, 2011; in the data active = activation mostly above about 9.5%, no sharp cut-off; inactive = mostly below about 7.6%;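 note: 0% = cells with vehicle only and 100% = reference agonist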
# OPRM1-OPRD1 inv – inverse agonists of MOR-DOR heterodimerization, primary screen, cell-based, luminescence; Mu-type opioid receptor (Homo sapiens) + Delta-type opioid receptor (Homo sapiens), …; cell-based MOR-DOR heterodimer luminescence, inverse agonism; inhibition, % at 9.3 µM; actives 0.21% (n = 340,000); AID 504357, 2011; in the data active = inhibition above about 22%, passing the limit was not always enough;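 note: 0% = cells with DMSO and 100% = wells without cells with DMSO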
# Active calls of the source: *.
SMILES,MOR-DOR ag,HTR5A inv ag,HTR5A ag ctr,OPRM1-OPRD1 inv
COc1cccc(NC(=O)COC(=O)COc2cccc3c2OC(C)(C)C3)c1,2,-10,1,-10
Cc1cc(Cl)ccc1NC(=O)COC(=O)CCNS(=O)(=O)c1ccccc1,-4,2,-1,14
CCC(=O)c1ccc(OCc2cn(CC(=O)c3ccc(O)cc3)nn2)cc1,-4,14,-4,19
COc1ccc2[nH]c3c(c2c1)CCN1C(=O)C(CC(=O)NCc2ccco2)C[C@H](C(=O)N2CCOCC2)[C@@]31CCC1CCCC1 (stereo not given in full),-4,-3,1,18
CCN(CC)C(=O)c1[nH]cnc1C(=O)NC1CCN(C(=O)OC(C)(C)C)CC1,-1,-26,9,7
NNc1nc(-c2ccccc2)cc(-c2ccccc2)n1,-11,43*,-16,52*
COC(=O)c1ccccc1OCCOCCOc1cccc2cccnc12,-2,-42,11*,9
O=C(c1ccc(OC2CCN(Cc3ccc(F)cc3)CC2)cc1)N1CCCC1,0,-38,10*,2
COc1ccc(C(=O)Nc2cc(OC)ccc2OC)cc1,-1,-3,-9,9
CCOC(=O)c1c(-c2ccc(C)o2)csc1NC(=O)COC(=O)c1cccs1,-1,10,11*,6
COC(=O)C(NS(=O)(=O)c1ccccc1Br)C(C)C (stereo not given),1,-13,14*,-7
Cc1ccc(C)c(N2CCN(C(=S)Nc3ccc4nc(N5CCOCC5)cc(C)c4c3)CC2)c1,5,16,-6,-32
COc1ccc(C(=O)N/C(=C/c2cccnc2)C(=O)N2CCCCCC2)cc1OC,-1,-33,8.8*,7
Cn1c(CNC(=O)c2ccccc2F)nnc1SCC(=O)N1CCN(c2ccccc2)CC1,2,-6,12*,-8
Cc1nc2c(C(=O)N3CCOCC3)cnn2c(C)c1Cc1ccc(Cl)cc1,4,-18,12*,-20
CCn1c(O)c(/C=N/N=C/c2ccccc2)c2ccc(C3=NNC(=O)CC3)cc21,6,-28,13*,-26
COc1cccc(CNC(=O)c2cc3c(cc2Cl)N2CCCCCC2=NS3(=O)=O)c1,-3,6,-2,18
CCCCOc1ccc(CSCCNC(=S)Nc2ccccc2)cc1,2,-13,14*,-12
COc1ccccc1NC(=O)CSc1nncn1N,-2,-2,13*,10
O=C(NCc1ccccc1Cl)NCc1ccccc1Cl,0,-9,-1,1
CCn1nc(C(=O)OCC(=O)N2CCc3ccccc32)c2ccccc2c1=O,-2,-45,14*,10
CCc1ccccc1NS(=O)(=O)c1ccc(OC)c2ncccc12,4,-35,9.2*,-21
CC1CCCCC1NC(=O)Cn1cc([N+](=O)[O-])ccc1=O (stereo not given),-1,8,-2,4
CCCC(C(=O)c1ccccc1)n1cncn1 (stereo not given),-2,-27,11*,12
CC(C)c1ccc(C2(C)NC(=O)N(CC(=O)N3CCN(C(=O)c4cccs4)CC3)C2=O)cc1 (stereo not given),0,-14,5,2
SMILES,MOR-DOR ag,HTR5A inv ag,HTR5A ag ctr,OPRM1-OPRD1 inv
CN(Cc1ccccc1)S(=O)(=O)c1ccc(Cl)c(C(=O)NCc2cccnc2)c1,-2,-3,4,9
O=C1Nc2ccccc2C1=Nc1ccc(S(=O)(=O)Nc2nccs2)cc1,1,-13,4,-3
COc1ccc(-c2nc3ncccn3c2Nc2ccc3c(c2)OCCO3)cc1,6,7,2,-35
CC(C)(C)OC(=O)NCc1ccc(NC(=O)c2nc[nH]c2C(=O)N[C@@H](Cc2ccccc2)C(=O)OCc2ccccc2)cc1,41*,-105,25*,-228
CCOc1ccccc1NC(=O)CSc1nc2cc(O)ccc2c(=O)n1-c1ccc(OC)c(OC)c1,3,-16,4,-18
O=C(NCC(c1ccc(F)cc1)N1CCOCC1)c1ccccc1F (stereo not given),-3,-36,12*,17
CCC1(CC)CNC(=O)NC1,-2,17,-4,9
COc1cc(/C=N/NC(=O)c2cc3c(ccc4ccccc43)o2)cc(OC)c1O,9,-43,11*,-48
COc1ccccc1OCC(=O)N1CCN(S(=O)(=O)c2ccc(Cl)cc2)CC1,-1,12,-5,5
O=C(COc1ccc2c3c(c(=O)oc2c1)CCC3)N[C@@H](Cc1ccccc1)C(=O)O,-2,-9,6,12
CCN1CCN(Cc2nc3ccc([N+](=O)[O-])cc3c(=O)n2-c2ccc(OC)cc2OC)CC1,0,-11,3,2
COc1ccc(OC)c(N=Nc2c(O)c3ccccc3[nH]c2=O)c1,2,-56,14*,-11
CC(C)Cc1nnc(NC(=O)CSc2ncn[nH]2)s1,-3,0,13*,12
CC1CCc2[nH]c3ccc(C(=O)N(C)CC(=O)Nc4ccccc4C(F)(F)F)cc3c2C1 (stereo not given),1,2,-1,-4
O=c1[nH]c2ccc(S(=O)(=O)Nc3ccccc3O)cc2[nH]1,-2,-16,8,8
COc1cccc(N2CCN(Cc3nc(N)nc(Nc4ccccc4OC)n3)CC2)c1,-2,1,14*,14
Cc1ccc(-c2cc(C(=O)Nc3ccc(S(=O)(=O)Nc4ncccn4)cc3)c3ccccc3n2)cc1,0,-9,-2,-2
O=C(CCC1CCCN(C(=O)c2cccc(F)c2)C1)N1CCN(c2ccccn2)CC1 (stereo not given),1,-6,3,-6
Cc1cc(C(=O)CSc2nc3ccccc3[nH]2)c(C)n1CC1CCCO1 (stereo not given),18,-21,13*,-102
Cc1ccc(-c2nc3ncccn3c2Nc2ccc3c(c2)OCCO3)cc1,-1,-1,10*,5
CC1=C/C(=C(\c2cc(C)c(O)c(Br)c2)c2ccccc2S(=O)(=O)O)C=C(Br)C1=O,-5,8,-11,28*
O=C1C2C3C=CC(O3)C2C(=O)N1N=Cc1cccc2ccccc12 (stereo not given),-1,0,0,4
COc1ccc(/C=N/NC(=O)c2ccc(COc3ccccc3Cl)o2)cc1,0,12,1,0
CC1CCc2c(sc3nc(C(C)(C)C)nc(N4CCN(C(=O)CCl)CC4)c23)C1 (stereo not given),72*,-171,46*,-354
COc1cc(NC(=O)Cn2nc(C(F)(F)F)c(Br)c2C)cc([N+](=O)[O-])c1,10,-40,12*,-55
CC(=O)c1ccc(NC(=O)N2CCCC(C(=O)c3ccc4c(c3)OCO4)C2)cc1 (stereo not given),2,-29,11*,-11
